{"source": "the supplement of paper PMC3334620", "note": "Whole data set: some 33,000 sequences, median “E-score (-0.5 to 0.5)” near -0.035, cut for the highest 2% near 0.34. Shown is part of a subset that was picked to be rich in the highest values.", "data": [{"target": "T1, Mot3 (UniProt P54785)", "T1 sequence": "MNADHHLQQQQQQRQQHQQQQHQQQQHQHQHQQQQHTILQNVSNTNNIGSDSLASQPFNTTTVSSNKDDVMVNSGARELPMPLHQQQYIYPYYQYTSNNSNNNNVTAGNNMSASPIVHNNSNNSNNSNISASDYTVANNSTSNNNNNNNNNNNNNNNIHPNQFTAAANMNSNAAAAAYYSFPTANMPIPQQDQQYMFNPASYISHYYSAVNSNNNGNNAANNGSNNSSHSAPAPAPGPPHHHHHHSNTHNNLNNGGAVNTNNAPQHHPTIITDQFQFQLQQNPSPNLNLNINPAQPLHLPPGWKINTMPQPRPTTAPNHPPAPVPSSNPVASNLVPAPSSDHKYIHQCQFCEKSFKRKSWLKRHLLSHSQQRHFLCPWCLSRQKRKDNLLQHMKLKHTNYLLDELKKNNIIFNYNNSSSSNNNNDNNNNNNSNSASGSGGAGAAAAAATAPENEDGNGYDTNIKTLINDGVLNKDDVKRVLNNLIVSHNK", "assay": "PBM E-score (8-mer binding enrichment) (E-score (-0.5 to 0.5)); higher = stronger / more preferred TF binding", "conditions": "protein concentration: 200 nM; construct: GST-full length", "protocol": "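Universal 'all 10-mer' protein binding microarrays (Agilent AMADID 015681) probed with GST-tagged S. cerevisiae TFs (full-length or DBD) made by in vitro transcription/translation (PURExpress), about 100-200 nM. Bound TF was detected with fluorescent anti-GST. Each ungapped 8-mer (which stands for itself and its reverse complement) is scored by the PBM enrichment score (E-score), a modified Wilcoxon-Mann-Whitney statistic from -0.5 to +0.5, computed with the Universal PBM Analysis Suite. Scale: above 0.35 generally sequence-specific binding.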", "values": [{"sequence": "AACAGAAG", "PBM E-score": 0.0357}, {"sequence": "AAGAGAAC", "PBM E-score": 0.0546}, {"sequence": "CTGCAGCA", "PBM E-score": -0.0262}, {"sequence": "GACACGGA", "PBM E-score": 0.22}, {"sequence": "GCCTGTAC", "PBM E-score": 0.338}, {"sequence": "AAGGAAGA", "PBM E-score": -0.0092}, {"sequence": "AGTGCCTC", "PBM E-score": 0.405}, {"sequence": "GCCCTAGC", "PBM E-score": -0.184}, {"sequence": "ACGGCGTG", "PBM E-score": 0.0736}, {"sequence": "CGGCCACA", "PBM E-score": -0.234}, {"sequence": "GAAGGTGC", "PBM E-score": 0.136}, {"sequence": "GCTTACAA", "PBM E-score": 0.197}, {"sequence": "TTACACAA", "PBM E-score": 0.42}, {"sequence": "AAAGCGTA", "PBM E-score": 0.0441}, {"sequence": "CCCGTGTA", "PBM E-score": 0.376}, {"sequence": "GTGGCGCA", "PBM E-score": -0.0264}, {"sequence": "CCTGTGCC", "PBM E-score": 0.361}, {"sequence": "ACTCAAAA", "PBM E-score": -0.0489}, {"sequence": "GACAGGAA", "PBM E-score": 0.374}, {"sequence": "CTTACAGC", "PBM E-score": 0.00061}, {"sequence": "AGGGTCTA", "PBM E-score": -0.153}, {"sequence": "CCCGGTCG", "PBM E-score": -0.273}, {"sequence": "AAAGGTAA", "PBM E-score": 0.324}, {"sequence": "GGACAAAC", "PBM E-score": 0.0402}, {"sequence": "TATTTAGA", "PBM E-score": 0.184}, {"sequence": "ACAGGTAT", "PBM E-score": 0.194}, {"sequence": "GCACAACC", "PBM E-score": -0.0592}, {"sequence": "CTGTAGAA", "PBM E-score": 0.191}, {"sequence": "CTTCCTTA", "PBM E-score": 0.146}, {"sequence": "CCCCATAC", "PBM E-score": 0.00082}, {"sequence": "AACACGTT", "PBM E-score": 0.365}, {"sequence": "ACCTGAAG", "PBM E-score": -0.135}, {"sequence": "TAAGGCAA", "PBM E-score": 0.472}, {"sequence": "GCTACCTA", "PBM E-score": 0.0719}, {"sequence": "TGCCTCCA", "PBM E-score": 0.404}, {"sequence": "GGCTCTGA", "PBM E-score": 0.00444}, {"sequence": "AGTAGGCC", "PBM E-score": -0.1}, {"sequence": "TCCAGGCA", "PBM E-score": 0.463}, {"sequence": "TCTTTACA", "PBM E-score": 0.389}, {"sequence": "AATAGCCA", "PBM E-score": -0.0713}, {"sequence": "GTATGTGA", "PBM E-score": 0.0776}, {"sequence": "AGTATCCA", "PBM E-score": -0.198}, {"sequence": "CCAGGAGC", "PBM E-score": -0.247}, {"sequence": "CAGACCGG", "PBM E-score": -0.14}, {"sequence": "ACGTGTTA", "PBM E-score": 0.351}, {"sequence": "CTTGTGTA", "PBM E-score": 0.333}, {"sequence": "ATCATGTA", "PBM E-score": 0.392}, {"sequence": "CGGTACCC", "PBM E-score": -0.277}, {"sequence": "AGTGTTTA", "PBM E-score": 0.126}, {"sequence": "CCAGGAGA", "PBM E-score": -0.238}, {"sequence": "CTACATGC", "PBM E-score": 0.355}, {"sequence": "CTTTTACC", "PBM E-score": 0.141}, {"sequence": "CATGTGTA", "PBM E-score": 0.331}, {"sequence": "AGCATCCT", "PBM E-score": -0.268}, {"sequence": "CTTGCCTC", "PBM E-score": 0.425}, {"sequence": "GGATTTAC", "PBM E-score": 0.174}, {"sequence": "AGGGAAAG", "PBM E-score": -0.0829}, {"sequence": "ATCAGCTG", "PBM E-score": -0.0375}, {"sequence": "ACACCGGA", "PBM E-score": 0.0203}, {"sequence": "ACGGAACC", "PBM E-score": 0.0959}, {"sequence": "ACCTACAC", "PBM E-score": 0.258}, {"sequence": "ATGAGGCG", "PBM E-score": -0.119}, {"sequence": "CTCCCTTA", "PBM E-score": -0.018}, {"sequence": "CGTTTAGA", "PBM E-score": 0.0393}, {"sequence": "ATTACCTG", "PBM E-score": 0.336}, {"sequence": "CATACACA", "PBM E-score": 0.219}, {"sequence": "CAGGTGCA", "PBM E-score": 0.0796}, {"sequence": "ATACCTAA", "PBM E-score": 0.071}, {"sequence": "GATGTAGA", "PBM E-score": 0.195}, {"sequence": "TCGAGGCA", "PBM E-score": 0.346}, {"sequence": "TATGTACA", "PBM E-score": 0.353}, {"sequence": "AGGAAAGA", "PBM E-score": 0.282}, {"sequence": "GCTCCTAA", "PBM E-score": 0.118}, {"sequence": "AGAGGCAC", "PBM E-score": 0.465}, {"sequence": "AAGTTCCG", "PBM E-score": 0.0427}, {"sequence": "CTGTAAAC", "PBM E-score": 0.295}, {"sequence": "AGCTCAGC", "PBM E-score": -0.206}, {"sequence": "AGTTTTCG", "PBM E-score": 0.0727}, {"sequence": "GAGGCATC", "PBM E-score": 0.145}, {"sequence": "TATTTACA", "PBM E-score": 0.386}, {"sequence": "ACACTTAC", "PBM E-score": 0.188}, {"sequence": "TGTCAAAA", "PBM E-score": 0.241}, {"sequence": "GTCAGGAA", "PBM E-score": 0.277}, {"sequence": "CCAGGCAC", "PBM E-score": 0.487}, {"sequence": "ATAGGCGC", "PBM E-score": 0.249}, {"sequence": "AGAAGGTG", "PBM E-score": -0.0242}, {"sequence": "AAATAGCG", "PBM E-score": 0.11}, {"sequence": "CGGTACCG", "PBM E-score": -0.156}]}]}
